Where two headings read alike, the source gives them in different places. In all, about 13,000 compounds went through this assay and about 3,200 (25%) showed an effect of 50% or more. The list shows a part of the results.
System: P. falciparum stage V gametocytes
Parameters: BacTiter-Glo ATP luminescence viability of purified stage V gametocytes in 384-well plates, per cent inhibition versus DMSO
Conditions: 48 h, 5 µM, inhibitor

| Structure (SMILES) | % Inhibition [%] | % Inhibition (% Inhibition) [%] |
| --- | --- | --- |
| O=C(Cn1c(SCc2cccc(F)c2F)cc(=O)c2ccccc21)N(CCCn1ccnc1)Cc1ccc(-c2ccc(C(F)(F)F)cc2)cc1 [TCMDC-141467] | 68.26 | – |
| CCc1ccc(CN2CCC(CNC(=O)c3cc(-c4cccc(F)c4)cs3)C2)cc1 (stereo not drawn) [TCMDC-134432] | 99.62 | – |
| COc1cccc(C(=O)Nc2ccc(Oc3ccc(Cl)cc3)cc2)c1 [TCMDC-123807] | -8.512 | – |
| CN(C)c1cc(N/N=C/c2cc(Cl)ccc2O)nc(N(C)C)n1 [TCMDC-125812] | -69.18 | – |
| Cc1ccc(S(=O)(=O)NC2CCN(c3ccnc4cc(Cl)ccc34)C2)cc1 (centres unmarked) [TCMDC-133652] | 11.61 | – |
| CCOc1cc(C(=O)Nc2ccc3nc(N4CCN(C)CC4)cc(C)c3c2)cc(OCC)c1OCC [TCMDC-123589] | -11.34 | – |
| COc1ccc(NC(=O)Nc2ccc(-c3ccccc3)cc2Cl)cc1N1CCN(C)CC1 [TCMDC-139137] | -40.38 | – |
| CCCc1cc(OC)c(CC2c3cc(O)c(C)cc3CCN2C)cc1OC (centres unmarked) [TCMDC-137164] | -32.49 | – |
| CC(=O)Nc1ccc(CN2Cc3ccc(NC(=O)Nc4ccc(Oc5ccccc5)cc4)cc3C2)s1 [TCMDC-141756] | -76.53 | – |
| Cc1ccc2cc(NCCCCCCCCON3C(N)=NC(N)=NC34CCCCC4)ccc2n1 [TCMDC-140362] | 9.593 | – |
| CCN1CCN(CCCNc2ccnc3cc(Cl)ccc23)CC1 [TCMDC-137588] | 6.527 | – |
| Cc1cc(NN=Cc2ccc(F)cc2)c2ccc(F)cc2n1 [TCMDC-142039] | -75.1 | – |
| O=C(Nc1ccccc1)N(Cc1cccc(-c2ccc(CNCCc3ccccc3)cc2)c1)C1CCN(Cc2ccccc2)CC1 [TCMDC-140588] | 106.9 | – |
| Fc1ccc(-c2nc(NCc3cccc(C(F)(F)F)c3)nn2-c2cccc(C(F)(F)F)c2)cc1C(F)(F)F [TCMDC-133542] | -57.69 | – |
| CC(=O)Nc1ncc(C(=O)Nc2cccc(-c3ccc(-c4nc5cc(C(F)(F)F)ccc5[nH]4)s3)c2)s1 [TCMDC-136915] | 15.71 | – |
| Cc1ccccc1OCCCc1c(C)nc(N)nc1N [TCMDC-138070] | -46.3 | – |
| CC(=O)Nc1ccccc1OCc1cc2cc(C(=O)N3CCC(N4C(=O)OCc5ccccc54)CC3)ccc2o1 [TCMDC-138453] | 6.686 | – |
| Nc1nc(N)c2c3c(cnc2n1)CCCC3 [TCMDC-137925] | 38.2 | – |
| CS(=O)(=O)c1ccc2c(c1)CCN(CCC1CCC(NC(=O)C(=Cc3cccc(C#N)c3)c3ccc(-c4ccccc4)cc3)CC1)CC2 (stereo not drawn) [TCMDC-141427] | 78.58 | – |
| Cc1cc(C2CCN(CCCCNC(=O)c3ccc(-c4ccc(C(F)(F)F)cc4)cc3)CC2)c(C)cc1OCC(N)=O [TCMDC-138800] | 4.975 | – |
| O=C(Nc1ccc2c(c1)CCC2)c1cccc(CN2CCCN(Cc3cccc(O)c3)CC2)c1 [TCMDC-135957] | 14.29 | – |
| Cc1ccc(-c2cnc3[nH]cc(-c4ccc(C(=O)O)c(C)c4)c3c2)cc1C.O=C(O)C(F)(F)F [TCMDC-136381] | 18.23 | – |

| Structure (SMILES) | % Inhibition [%] | % Inhibition (% Inhibition) [%] |
| --- | --- | --- |
| O=C1CN(C(=O)CCC2CCCC2)C(c2ccc(F)cc2)c2cc(F)ccc2N1 (centres unmarked) [TCMDC-124463] | -48.27 | – |
| COc1cc2nc(NCCn3ccnc3C)nc(NCCc3ccccc3)c2cc1OC [TCMDC-135471] | 66.44 | – |
| O=C(O)c1ccc2c(c1)N(C(=O)CNCc1ccc(F)cc1)CC(=O)N2CCCc1ccccc1 [TCMDC-140379] | -9.998 | – |
| Cc1c(CNCCCNc2nc3ccncc3[nH]2)sc(Br)c1Br [TCMDC-140512] | 32.17 | – |
| Oc1ccc(CCNc2nc(NCc3ccccc3-c3ccc(C(F)(F)F)cc3)nc(NC3CCNCC3)n2)cc1 [TCMDC-133387] | 26.8 | – |
| Cc1cc2[nH]c(-c3ccc(C(=O)NCCCN4CCN(c5cccc(Cl)c5)CC4)s3)nc2cc1Cl [TCMDC-140031] | -0.02415 | – |
| COc1ccc2nccc([C@@H](O)CN3CCC(NC(=O)C(c4cc5ccccc5o4)N4CCN(C(c5ccccc5)c5ccccc5)CC4)CC3)c2c1 (stereo partly drawn) [TCMDC-140990] | 16.51 | – |
| COc1cc(C=CC(=O)N2CCC3(CC2)CC(=O)c2ccccc2O3)cc(OC)c1OC [TCMDC-123541] | 7.005 | – |
| Cc1[nH]c(C)c(-c2ccc(Oc3ccccc3)cc2)c(=O)c1Br [TCMDC-137410] | 67.24 | – |
| COc1ccc(NC(=O)Nc2cccc(-c3ccc(-c4nc5cccc(C)c5[nH]4)s3)c2)cc1 [TCMDC-133242] | 1.322 | – |
| COc1ccc(-c2ccc(NC(=O)c3ccc(C#N)cc3)cc2)cc1CN(C)CCO [TCMDC-132521] | 28.66 | – |
| CN1CCCC1CNS(=O)(=O)c1ccc(C(=O)NCC2CC2)cc1 (stereo not drawn) [TCMDC-133683] | 0.07982 | – |
| Cc1cccc2[nH]c(-c3cccc(-c4cccc(NC(=O)c5ccncc5)c4)c3)nc12 [TCMDC-136965] | -36.15 | – |
| Cc1cccc(Nc2nc(NCCCCN)nc3cc[nH]c(=O)c23)c1 [TCMDC-134946] | 47.91 | – |
| CN(CCCNCc1ccc2ccccc2c1)CCCNCc1ccc2ccccc2c1 [TCMDC-137908] | 106.3 | – |
| CN1CCc2ccc(NC(=O)Nc3cccc([N+](=O)[O-])c3)cc2C1 [TCMDC-139120] | -5.165 | – |
| COc1cc(Cc2c(C)nc3nc(N)nc(N)c3c2C)c(Br)c(OC)c1OC [TCMDC-137644] | 1.652 | – |
| CN(C)c1ccc(-c2ccc(C(=O)NC3CCN(Cc4ccccc4)CC3)s2)cc1 [TCMDC-134367] | 44.5 | – |
| CC(=O)Nc1ccc(CN2CCC(NC(=O)c3ccc(-c4cccc(F)c4)s3)CC2)cc1 [TCMDC-134333] | 6.679 | – |
| CS(=O)(=O)O.Nc1nc(NCC2CCC(CNS(=O)(=O)c3cccc4ccccc34)CC2)nc2ccccc12 (centres unmarked) [TCMDC-124251] | -1.432 | – |
| COc1ccc2nccc(N(C)CC3(O)CCN(CC(O)c4ccc5c(c4)NC(=O)CS5)CC3)c2n1 (stereo not drawn) [TCMDC-141471] | 38.6 | – |
| Cc1ccccc1C1CCN(c2ncc(C(=O)Nc3ccccc3)cc2Cl)CC1 [TCMDC-134630] | -30.75 | – |

| Structure (SMILES) | % Inhibition [%] | % Inhibition (% Inhibition) [%] |
| --- | --- | --- |
| Cc1nc(-c2nc(NCc3ccccn3)ncc2-c2ccsc2)sc1C [TCMDC-125360] | 31.08 | – |
| Cc1ccc(-c2ccc3c(c2)C=C(C(=O)NC2CCN(CCNC(=O)c4cccc(C(F)(F)F)c4)CC2)CCC3)cc1 [TCMDC-141948] | -9.898 | – |
| COc1ccc(Cl)cc1N1CCN(CCCNC(=O)c2ccc(-c3nc4cc(Cl)c(F)cc4[nH]3)c(F)c2)CC1 [TCMDC-140098] | -15.17 | – |
| COc1cc(Nc2nccn3c(-c4ccsc4)cnc23)cc(OC)c1OC [TCMDC-134382] | 37.58 | – |
| CCOc1ccccc1CCNCC1CCN(CC2CCCCC2)CC1 [TCMDC-141347] | 95.36 | – |
| Cc1cccc(C(=O)NC(NC(=S)Nc2ccc([N+](=O)[O-])cc2)C(Cl)(Cl)Cl)c1 (centres unmarked) [TCMDC-124177] | 26.63 | – |
| O=C(/C=C/c1ccc(Cl)c(Cl)c1)NCCCCCN1CCC(c2c[nH]c3ccccc23)C(O)C1 (centres unmarked) [TCMDC-139656] | – | -35.83 |
| CCN1CCC(N(Cc2ccc(-c3ccc(C(F)(F)F)cc3)cc2)C(=O)Cn2c(CCc3cccc(F)c3F)cc(=O)c3c2CCC3)CC1 [TCMDC-141265] | 65.76 | – |
| CCOC(=O)c1c(C)noc1Nc1cccc(C)c1C [TCMDC-131454] | -30.94 | – |
| CN1CCN(c2ccc3nc(-c4ccc(Cc5cc(Cl)ccc5OCc5ccccc5)o4)[nH]c3c2)CC1 [TCMDC-136708] | -32.6 | – |
| c1ccc2c(c1)ncc1c3ccccc3[nH]c21 [TCMDC-131258] | -7.104 | – |
| Cn1nccc1C(=O)NCCNCc1cccc(-c2cccc(-c3nc4cc(F)ccc4[nH]3)c2)c1.O=C(O)C(F)(F)F [TCMDC-133020] | -34.05 | – |
| C=CCn1c(Sc2ccc(C#N)c([N+](=O)[O-])c2)nnc1-c1cc(OC)cc(OC)c1 [TCMDC-135590] | 71.82 | – |
| NC(=O)C1CCN(Cc2cccc(-c3cccc(-c4nc5cc(C(F)(F)F)ccc5[nH]4)c3)c2)CC1.O=C(O)C(F)(F)F [TCMDC-132696] | -65.64 | – |
| Cc1nnsc1C(=O)Nc1cccc(-c2ccc(-c3nc4cc(F)ccc4[nH]3)s2)c1 [TCMDC-137089] | 59.58 | – |
| Cc1[nH]c(C)c(-c2ccc(OCc3cc(F)cc(F)c3)nc2)c(=O)c1Cl [TCMDC-135676] | 67.03 | – |
| CCOc1c(CNCCCNc2nc3ccccc3[nH]2)cc(I)cc1OC [TCMDC-140105] | 34.54 | – |
| O=C(CC(c1ccccc1)c1ccccc1O)N1CCOCC1 (stereo not drawn) [TCMDC-125747] | -30.1 | – |
| COc1cc(C)nc2ccc(NC(=O)Nc3cccc4ccccc34)cc12 [TCMDC-139397] | -27.18 | – |
| c1ccc(COc2ccc(Nc3ncnc4ccc(-c5ccc(CN6CCSCC6)o5)cc34)cc2)cc1 [TCMDC-138242] | 13.7 | – |
| O=c1ccc2ccc(F)c3c2n1CC3CN1CCC(NCc2ccc(-c3cccc(Cl)c3)nc2)CC1 (centres unmarked) [TCMDC-134409] | -72.08 | – |
